# Entries with a potency or affinity are not part of this list.
# Tests used:
# Klebsiella pneumoniae = conditions: Concentration 32 ug.mL-1;; ASSAY_TEST Inhibition of Bacterial Growth; detection method Absorption (OD600); MEDIA CAMHB; plate type 384well; NBS; CORNING #3640; time 18 hr
# Candida albicans = conditions: Concentration 32 ug.mL-1; ASSAY_TEST Inhibition of Fungal Growth; detection method Absorption (OD530)
# Cryptococcus neoformans = conditions: Concentration 32 ug.mL-1; ASSAY_TEST Inhibition of Fungal Growth; detection method Resazurin; Absorption (OD600-OD570); plate type 384well; NBS; CORNING #3640
Structure (SMILES),Inhibition (Klebsiella pneumoniae),Inhibition (Candida albicans),Inhibition (Cryptococcus neoformans)
Cc1ccccc1Cn1nc2c(=O)n(-c3ccc(Br)cc3)ccn2c1=O,14.05%,0.14%,-2.03%
O=C(Cn1nc2ccc(Sc3cccc(F)c3)nn2c1=O)Nc1cccc(C(F)(F)F)c1,3.15%,0.5%,-9.77%
CC(C)c1nnc2c(SCC(=O)N3CCN(c4ccccc4F)CC3)nc3ccccc3n12,4.71%,-5.14%,-28.6%
COc1ccc(CNC(=O)Cn2nc3c(N4CCN(c5ccccc5C)CC4)nccn3c2=O)cc1,-11.16%,37.75%,-4.67%
Cc1cccc(NC(=O)CSc2nnc3ccc(C(=O)Nc4cccc(F)c4)cn23)c1C,-0.74%,4.11%,-4.88%
CCOc1ccc(NC(=O)Cn2nc3c(N4CCCC(C)C4)nccn3c2=O)cc1 (stereo not given),13.07%,0.78%,-15.46%
O=C(CSc1nnc2c3cc(-c4ccc(F)cc4)nn3ccn12)NCc1ccccc1,0.49%,0.97%,-18.29%
Cc1ccc(-c2cc3c4nn(CC(=O)Nc5ccc(Br)cc5)c(=O)n4ccn3n2)cc1C,-3.52%,9.45%,-8.46%
O=C(Cn1nc2ccc(Sc3cccc(F)c3)nn2c1=O)NCc1ccc(Cl)cc1,0.3%,1.92%,-3.51%
Cc1cc(C)c(NC(=O)CSc2nc3ccccc3n3c(C)nnc23)c(C)c1,10.14%,1.31%,-7.76%
